Data: ChEMBL document CHEMBL1201862, “PubChem BioAssay data set” (2004)
Screen size: about 54,000 sequences; about 2,800 (5.2%) were called active. Cut-off read from the data, not from the text of the source: active = GI50 up to about 1.1 µM and inactive = higher. Only a selection was taken, and actives are over-represented in it overall. Results with a measured potency or affinity are listed apart.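 Following 48 hours of exposure in 96-well plates, responses at five concentrations were used to interpolate endpoints linearly. The concentration for 50% growth inhibition is given as GI50.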

System: NCI-H226
Assay: NCI tumour cell line growth inhibition, 48 h

Substance	GI50 [nM]
TRIBUTYLCHLOROSTANNANE, CHEMBL1088186	210
